# Laboratory results: PubChem BioAssay (NCATS)
# Records with an inconclusive call do not appear. A call without a number means that no potency is given here. Active and inactive are the calls of the source. Calls follow the shape of the dose curve; as a rule, active = well fitted inhibition curve with a large enough effect; inconclusive = small, poorly fitted or top-dose-only effect; inactive = no such curve, though single readings can be large or run the other way. *1 amine or outer side, *2 acyl side, *3 side chain or, on linkers, in order; H or OH if unused. Where a SMILES comes first, the peptide text is derived from it. [ ]: non-standard residue; d: D form. The star is where a group is joined. X13 = O=C(C(CC(O)CO)O[*:1])[*:2]; NMeV = CN[CH](C(=O)O)C(C)C; NMeA = CN[CH](C)C(=O)O; PhAc = O=C(Cc1ccccc1)*; βAla = NCCC(=O)O
# Columns and labels:
# [1] = test system: Zika virus NS2B-NS3 protease (unlinked complex); experiment: Primary screen GU Rhodamine qHTS for Zika virus inhibitors: Unlinked NS2B-NS3 protease assay (AID 1347159); also: nearly all actives have a fitted effect of over 60% in size
# Procedure, shortened: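 Noncovalent NS2B hydrophilic domain/NS3 protease complex (25 nM final) in 10 mM Tris-HCl pH 8.0, 0.01% Tween 20, preincubated 15 min with compounds (up to 114 microM), then 1.5 microM Rhodamine110 substrate. Fluorescence change over 15 min fitted to 4-parameter Hill.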
# [2] = test system: Zika virus NS2B-NS3 protease (linked construct); experiment: Primary screen NINDS Rhodamine qHTS for Zika virus inhibitors (AID 1347160); also: nearly all actives have a fitted effect of over 55% in size
# Procedure, shortened: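 Purified NS2B-NS3 protease with the NS2B hydrophilic domain joined by a flexible linker (25 nM) in 10 mM Tris-HCl pH 8.0, 0.01% Tween 20, preincubated 15 min at RT with compound; Rhodamine110 peptide substrate 1.5 µM; fluorescence change over 15 min; 4-parameter Hill fit.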
# Potency is read from the fitted curve at half-maximal effect.
Molecule,Potency [1],Potency [2],"activity change, negative = inhibition [1]"
CC1CCC2(C(=O)O)CCC3(C)C(=CCC4C5(C)CCC(O)C(C)(C(=O)O)C5CCC43C)C2C1(C)O (stereo unspecified),inactive,–,–
COC(=O)CCC1(C)C(C(C)(C)O)C(O)CC2(C)Oc3c(C)c4c(c(OC)c3CC21)C(=O)OC4 (stereo unspecified),inactive,inactive,–
Cc1onc(-c2c(Cl)cccc2Cl)c1CC(=O)NCc1ccc(OCC(F)(F)F)nc1,inactive,–,–
COC(=O)C1=CO[C@@H](O[C@@H]2O[C@H](CO)[C@@H](O)[C@H](O)[C@H]2O)[C@H]2[C@@H]1[C@H](O)[C@H](O)[C@]2(C)O,inactive,–,–
O=C(NC1Cc2ccccc2N(C[C@@H](O)CO)C1=O)c1cc2cc(Cl)sc2[nH]1 (stereo partly specified),inactive,inactive,–
O=C(O)Cc1cn([C@@H]2O[C@H](CO)[C@@H](O)[C@H](O)[C@H]2O[C@@H]2O[C@H](CO)[C@@H](O)[C@H](O)[C@H]2O)c2ccccc12,inactive,inactive,–
CC1OC(O[C@@H]2[C@H](O)[C@@H](OC3OC(CO)C(O)C(O)C3O)[C@H](OC(=O)[C@]34CCC(C)(C)C[C@H]3C3=CCC5[C@@]6(C)CC[C@H](O[C@@H]7O[C@H](C(=O)O)[C@@H](O)[C@H](O[C@@H]8OC[C@@H](O)[C@H](O)[C@H]8O)[C@H]7O[C@@H]7O[C@H](CO)[C@H](O)[C@H](O)[C@H]7O)[C@@](C)(C=O)C6CC[C@@]5(C)[C@]3(C)C[C@H]4O)O[C@@H]2C)C(O)C(O)C1OC1OCC(O)C(O)C1O (stereo partly specified),–,inactive,87.6% [at 19.1 µM] (inactive)
H-DPPDPDRFYGMM-NH2,inactive,inactive,–
CC1CCCCCCCc2cc(O)cc(O)c2C(=O)O1 (stereo unspecified),39.8 µM (active),15.8 µM (active),–
CC1(C)C2CCC1(C)C(OC(=O)C(O)(CC(=O)O)CC(=O)O)C2 (stereo unspecified),inactive,–,–
CC(=O)OC1CCC2(C)C(CCC3(C)C2CC=C2C4CC(C)(C)CCC4(C)CCC23C)C1(C)C(=O)O (stereo unspecified),7.08 µM (active),–,–
CC(C)=CCc1cc(O[C@@H]2O[C@H](CO[C@@H]3OC[C@](O)(CO)[C@H]3O)[C@@H](O)[C@H](O)[C@H]2O)ccc1O,inactive,–,–
Cc1nc2ccccc2c(-c2ccc3c4c(ccnc24)CCO3)c1[C@H](OC(C)(C)C)C(=O)O,inactive,inactive,–
C/C=C1/C[N+](C)([O-])C2Cc3c([nH]c4ccccc34)C(=O)CC1C2C(=O)OC (stereo unspecified),inactive,–,–
CC1(C(=O)O)CC[C@]2(C(=O)OC3OC(CO)C(O)C(O)C3O)CC[C@]3(C)C(=CCC4[C@@]5(C)CC[C@H](OC6OCC(O)C(O)C6OC6OC(CO)C(O)C(O)C6O)C(C)(C)C5CC[C@]43C)C2C1 (stereo partly specified),inactive,inactive,–
CCOc1ccc(-c2nn3ncccc3c2-c2ccc(S(C)(=O)=O)cc2)cc1,inactive,–,–
COC(=O)[C@H](O)[C@H]1C(C)(C)[C@H](OC(C)=O)[C@@]2(O)C(=O)[C@]1(C)C1CC[C@]3(C)C(CC(=O)O[C@H]3c3ccoc3)[C@]13O[C@@H]32 (stereo partly specified),inactive,inactive,–
C[C@@H]1[C@H]2[C@H](O[C@@H]3O[C@H](CO)[C@@H](O)[C@H](O)[C@H]3O)OC=C(C(=O)O)[C@H]2C[C@@H]1OC(=O)/C=C/c1ccc(O)cc1,31.6 µM (active),–,–
C[C@]1(O)CC[C@@H]2C(C(=O)O)=CO[C@@H](O[C@@H]3O[C@H](CO)[C@@H](O)[C@H](O)[C@H]3O)[C@@H]21,inactive,inactive,–

Molecule,Potency [1],Potency [2],"activity change, negative = inhibition [1]"
C[C@@H]1C(=O)O[C@H]2[C@H]1CC[C@@]1(C)C(=O)C=C[C@@](C)(O)[C@H]21,inactive,–,–
C/C(=C/CO)CC[C@H]1[C@]2(C)C[C@H](O)CC(C)(C)[C@H]2CC[C@]1(C)O,inactive,inactive,–
C=C1CC[C@@H]2[C@@](C)(CO[C@@H]3O[C@H](CO)[C@@H](O)[C@H](O)[C@H]3O)[C@H](O)CC[C@@]2(C)[C@@H]1CC/C(C)=C/CO[C@@H]1O[C@H](CO)[C@@H](O)[C@H](O)[C@H]1O,inactive,–,–
CC1=C(CO)C2(C)CCCC(C)(C)C2C(O)C1O (stereo unspecified),inactive,inactive,–
O=C(N[C@H](Cc1ccccc1)C(=O)O)c1sc2cc(F)ccc2c1Cl,39.8 µM (active),–,–
CC1OC(OC2C(OC3C(O[C@H]4CC[C@@]5(C)C(CC[C@]6(C)C5CC=C5C7CC(C)(C)CC(O)[C@]7(C)CC[C@]56C)C4(C)C)OC(C(=O)O)C(O)C3O)OCC(O)C2O)C(O)C(O)C1O (stereo partly specified),7.94 µM (active),–,–
COCC1OC(n2cnc3c(=O)[nH]cnc32)C(O)C1O (stereo unspecified),inactive,–,–
OCC(O)C(c1c[nH]c2ccccc12)c1c[nH]c2ccccc12 (stereo unspecified),50.1 µM (active),–,–
C=C1CCC2C(C)(C)CC(O)CC2(C)C1CCC(C)CCOC(=O)CCC(=O)O (stereo unspecified),2.51 µM (active),–,–
O=C(NC1CCN(CC(F)(F)F)CC1)c1ccc(-c2cccc(F)c2)nc1,inactive,inactive,–
Cc1cn2cc(CC(=O)N3CCC4(CC3)CN(Cc3ccc(-n5nccn5)cc3Cl)C4)nc2s1,inactive,inactive,–
C=C1CCC2[C@@](C)(C(=O)O)CCC[C@@]2(C)[C@@H]1CCc1ccoc1 (stereo partly specified),10 µM (active),–,–
CCOC(=O)CNC(=O)[C@@H]1CCCN1C(=O)Cc1ccccc1 (PhAc-Pro-Gly-OEt),inactive,–,–
COc1ccc(C2(O)c3ccccc3NC(=O)C2OC)cc1 (stereo unspecified),inactive,inactive,–
C=C1C[C@]23C[C@H]1CC[C@H]2[C@]1(C)CC[C@H](O)[C@@](C)(C(=O)O)[C@H]1[C@@H]3C(=O)O,inactive,inactive,–
O=C(/C=C/c1ccc(O)cc1)O[C@H]1[C@H](OC2CCCCC2O)O[C@H](CO)[C@@H](O)[C@@H]1O (stereo partly specified),inactive,inactive,–
CN(C)CC(c1ccc(O)cc1)C1(O)CCCCC1 (stereo unspecified),inactive,inactive,–
NC[C@H]1CCC[C@@H](CNC(=O)[C@@H](Cc2c[nH]c3ccccc23)NC(=O)N2CCC3(C=Cc4ccccc43)CC2)C1,inactive,inactive,–
CC1=C(CO)CC(C(C)C2CCC3C4CC=C5CC(OC6OC(COC7OC(CO)C(O)C(O)C7O)C(O)C(O)C6O)CC(O)C5(C)C4CCC23C)OC1=O (stereo unspecified),inactive,inactive,–

Molecule,Potency [1],Potency [2],"activity change, negative = inhibition [1]"
C[C@H]1/C=C/C=C/C=C/C=C/C=C/[C@@H](O)[C@H](C(=O)O)[C@H](O)C[C@H](O)CCC[C@H](O)C[C@H](O)C[C@H](O)[C@@H](C)C(=O)O[C@@H]1C,inactive,inactive,–
CCC(C)C1NC(=O)C2CCCN2C(=O)C(CC(O)CO)OC(=O)CCNC(=O)C(C)N(C)C(=O)C(C(C)C)N(C)C1=O (stereo unspecified) (cyclo([X13]PI[NMeV][NMeA][βAla]); configuration not given here),inactive,inactive,–
COC(=O)C1=COC(OC2OC(CO)C(O)C(O)C2O)C2C(C)CC(=O)C12O (stereo unspecified),inactive,inactive,–
CC(C)[C@@](O)(c1ccc2cc(OC(F)F)c(OC(F)F)cc2c1)c1cn[nH]n1,inactive,inactive,–
CCC1=C(C)C(=O)C(C)CC12C(=O)CCC2C(=O)O (stereo unspecified),inactive,inactive,–
COC(=O)c1cc(OC)cc(OC)c1C(=O)c1c(OC)cc2c(c1O)C1CCC(O)C(C)(O2)O1 (stereo unspecified),inactive,inactive,–
CC(C)=CCC[C@](C)(O[C@@H]1O[C@H](CO[C@@H]2O[C@@H](CO)[C@H](O)[C@H]2O)[C@@H](O)[C@H](O)[C@H]1O)[C@H]1CC[C@]2(C)[C@@H]1[C@H](O)C[C@@H]1[C@@]3(C)CC[C@H](O[C@@H]4O[C@H](CO)[C@@H](O)[C@H](O)[C@H]4O[C@@H]4O[C@H](CO)[C@@H](O)[C@H](O)[C@H]4O)C(C)(C)[C@@H]3CC[C@]12C,inactive,inactive,–
CC(C)=CC[C@H]1O[C@]2(O)C([C@H]3CCC4[C@@]5(C)CC[C@H](O[C@@H]6O[C@H](CO)[C@H](O)[C@H](O[C@@H]7O[C@H](CO)[C@@H](O)[C@H](O)[C@H]7O)[C@H]6O[C@@H]6O[C@@H](C)[C@H](O)[C@@H](O)[C@H]6O)C(C)(C)C5CC[C@@]4(C)[C@]3(C)[C@H]2O)[C@@]1(C)O (stereo partly specified),inactive,inactive,–
OC[C@H]1O[C@@H](Oc2cc(O)cc(-c3cc4ccc(O[C@@H]5O[C@H](CO)[C@@H](O)[C@H](O)[C@H]5O)cc4o3)c2)[C@H](O)[C@@H](O)[C@@H]1O,inactive,inactive,–
COc1cc(C[C@@]2(O)CO[C@@H](c3ccc(O[C@@H]4O[C@H](CO)[C@@H](O)[C@H](O)[C@H]4O)c(OC)c3)[C@H]2CO)ccc1O,inactive,inactive,–
COc1cnc(-n2cnc(C)n2)c2[nH]cc(C(=O)C(=O)N3CCN(C(=O)c4ccccc4)CC3)c12,inactive,inactive,–
CCOC(=O)C(CCc1ccccc1)NC1CCCN2CCCC(C(=O)O)N2C1=O (stereo unspecified),inactive,inactive,–
CC(C)[C@](O)(c1ccc2cc(OC(F)F)c(OC(F)F)cc2c1)c1cn[nH]n1,inactive,inactive,–
Oc1ccccc1-c1cc(-c2ccccc2F)[nH]n1,inactive,inactive,–
CC1(C)CC[C@]2(C(=O)O)CC[C@]3(C)C(=CCC4[C@@]5(C)C[C@@H](O)[C@H](O)[C@@](C)(CO)C5[C@H](O)C[C@]43C)[C@@H]2C1 (stereo partly specified),inactive,inactive,–
C[C@@H]1O[C@@H](O[C@H]2[C@H](O)[C@@H](O)[C@H](OC[C@H]3O[C@@H](OC(=O)[C@]45CCC(C)(C)C[C@H]4C4=CCC6[C@@]7(C)C[C@@H](O)[C@H](O)[C@@](C)(CO)C7[C@H](O)C[C@@]6(C)[C@]4(C)CC5)[C@H](O)[C@@H](O)[C@@H]3O)O[C@@H]2CO)[C@H](O)[C@H](O)[C@H]1O (stereo partly specified),inactive,inactive,–
NC(=O)[C@@H]1CC[C@H](c2ccc(OCc3ccccc3F)cc2)N1,inactive,inactive,–
CC(O)C1CCC2C3CCC4CC(OC5OC(C(=O)O)C(O)C(O)C5O)CCC4(C)C3CCC12C (stereo unspecified),inactive,inactive,–
On1ncc(C2CCNCC2)c1-c1cccc(-c2ccccc2)c1,inactive,inactive,–
